Compound activity (PubChem)
TDP1 cell CPT: qHTS for Inhibitors of human tyrosyl-DNA phosphodiesterase 1 (TDP1): qHTS in cells in presence of CPT | chicken DT40 Tdp1-/-;hTDP1 cells + 20 nM CPT, ATP luminescence, 48 h | Potency, µM (top dose mostly 46.2 µM), inactives show top-dose activity change, negative = growth inhibition, usual class: inhibitors | hit rate 12% among 420,000; also: potency is read from the fitted curve at half-maximal effect; nearly all actives have a fitted effect of over 55% in size
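Chicken DT40 Tdp1-/- cells complemented with human TDP1, 400 cells/well, exposed to compounds plus 20 nM camptothecin for at least 48 h at 37 C; viability read as ATP content by CellTiter-Glo luminescence.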
HT1080 IDH1KD tx: qHTS for induction of synthetic lethality in tumor cells producing 2HG: qHTS for the HT-1080-IDH1KD cell line; Potency, µM (highest dose often 46.1 µM), for inactives: at the highest dose activity, negative = toxicity, most hits filed as cytotoxic; AID 686971, 2013; hit rate 2% among 360,000; HT-1080 IDH1 knockdown viability, ATP luminescence, 48 h;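 also: potency is read from the fitted curve at half-maximal effect; 0% = DMSO wells and -100% = cell-free medium wells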
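Viability of IDH1-knockdown HT-1080 fibrosarcoma cells was assessed by CellTiter-Glo after 48 h at 37 °C with titrated compound; concentration-effect curves were classified by fit quality and response size.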
DT40 TDP1 no CPT: qHTS for Inhibitors of human tyrosyl-DNA phosphodiesterase 1 (TDP1): qHTS in cells in absence of CPT; DT40 Tdp1-/- hTDP1 cells, no CPT, ATP luminescence, 48 h; Potency, µM (top dose mostly 46.2 µM), inactives show at the highest dose activity change, negative = growth inhibition, most hits filed as inhibitors; hit rate 15% among 420,000; AID 686978, 2013; also: potency is read from the fitted curve at half-maximal effect; nearly all actives have a fitted effect of over 55% in size
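Compound effects on proliferation are scored in DT40 Tdp1-/-;hTDP1 cells in the absence of CPT. ATP levels (CellTiter-Glo luminescence) are recorded after a ≥48 hr, 37 °C incubation.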
HT1080NT lethal: qHTS for induction of synthetic lethality in tumor cells producing 2HG: qHTS for the HT-1080-NT fibrosarcoma cell line; HT-1080-NT fibrosarcoma viability, CellTiter-Glo ATP luminescence, 48 h; Potency, µM (top dose mostly 46.1 µM), without a hit: top-dose activity, negative = less viability, usual class: cytotoxic; hit rate 1.6% among 360,000; AID 686970, 2013;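 also: NT is the 2HG producing partner of a matched IDH1 knockdown line; potency is read from the fitted curve at half-maximal effect; 0% = DMSO-treated cells and -100% = media-only wells without cells; nearly all actives have a fitted effect of over 55% in size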
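HT-1080-NT; 750 cells/well; 5% FBS RPMI; 48 h compound, 37 degrees C; CellTiter-Glo luminescence; curve fitting and curve-class assignment.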
IL-1B inflam inh: qHTS for Inhibitors of Inflammasome Signaling: IL-1-beta AlphaLISA Primary Screen. THP-1 LPS/ATP IL-1B secretion, AlphaLISA, 16 h; active compounds read low. activity change, % at 57.5 µM. hit rate 4.7% among 360,000; in the data active = activity change below about -50%; inconclusive = mostly about -30% to -49%
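THP-1 cells pretreated 1 hr with compounds (up to 57.5 uM final), then stimulated with LPS (250 ng/mL final) plus ATP (1.25 mM final); secreted IL-1B measured by AlphaLISA after 16 hr, decreased signal indicating inhibition.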
* = called active by the depositor; i = inactive; u = inconclusive; x = not tested or not shown; [ ] = remark or other dose. A selection: hits, their analogues and other compounds. The true share with any hit is near 19%. Unless noted, calls follow the shape of the dose curve; as a rule, active = well fitted curve in the direction sought with a large enough effect; inconclusive = small, poorly fitted or top-dose-only effect, or another doubt; inactive = no such curve, though single readings can be large; an effect the other way counts as inactive or inconclusive. Unless noted, % is scaled to controls: 0 for no effect and ±100 for the full control effect.

SMILES	TDP1 cell CPT	HT1080 IDH1KD tx	DT40 TDP1 no CPT	HT1080NT lethal	IL-1B inflam inh
O=C(Nc1ccc(SC(F)F)cc1)c1cc(-c2ccc3c(c2)OCCO3)on1	-14%	x	-11%	x	x
COc1ccc(S(=O)(=O)NCc2ccccn2)cc1Cl	-9%	7%	-9%	7%	-12
O=C(Nc1ccc(Cl)cc1)Nc1csc([N+](=O)[O-])c1	18µM*	10µM*	9.2µM*	13µM*	x
CC(C)NC(=O)N1Cc2cc(C(=O)NC3CCCC3)nc(-c3cccc(-c4cccnc4)c3)c2[C@H]1CCO	u	u	u	u	-17
c1ccc(-c2nnnn2-c2ccccc2)cc1	6%	0%	21%	5%	-2
O=C(COc1ccc(Cl)cc1)Nc1nnc(-c2ccco2)o1	10%	11%	10%	0%	22
CCOc1cc(NC(=O)c2ccccc2C)c(OCC)cc1NC(=O)C1=Cc2ccccc2OC1	7.3µM*	9%	5.8µM*	-4%	0
CC1=NOC(=O)/C1=C\c1ccc2c(c1)OCO2	u	22%	15µM*	17%	-96*
Cn1c(-c2ccccn2)[n+](C)c2ccccc21	-10%	-3%	17%	8%	32
C=C1C(=C/C=C2\CCC[C@]3(C)[C@@H]([C@H](C)/C=C/[C@@H](O)C4CC4)CC[C@@H]23)C[C@@H](O)C[C@@H]1O	24µM*	x	27µM*	x	x
COc1ccccc1NC(=O)CSc1ccc2nnc(CCNC(=O)c3ccccc3)n2n1	1%	1%	5%	-5%	i
CN(Cc1ccccc1)C(=O)c1ccc(NC(=O)Cc2ccc(NC(=O)C3CCN(C(=O)C4CCCCC4)CC3)cc2)cc1	23µM*	u	16µM*	-13%	29
O=C(N/N=C/c1cccs1)c1ccc2ccccc2c1	15µM*	-14%	21µM*	u	-19
CCCN1CNc2c(c(=O)[nH]c(=S)n2CCc2c(OC)cccc2OC)C1	-25%	16%	-28%	3%	x
O=C(NCCC1=CCCCC1)c1ccc2c(=O)n3c(nc2c1)CCCCC3	u	-10%	u	1%	3
Cc1cc(NC(=O)CSc2nc(C3CCCCC3)nc3ccccc23)no1	u	5%[9.24 µM]	u	-1%	-29
CCOC(=O)c1c(S(=O)(=O)NCC2CCN(CCc3cccs3)CC2)c(C)n(C)c1C	-18%	-11%	3%	-9%	-8
Cc1cc(C)nc(/N=C(\N)Nc2ccc(SC(F)F)cc2)n1	13µM*	-14%	12µM*	5%	0
C/C(=N\Nc1ccc(Cl)c(C(=O)O)c1)c1ccc[nH]1	4%	-9%	-15%	-6%	19
O=[N+]([O-])c1ccc(N2CCN(C(=S)Nc3ccc(F)cc3)CC2)cc1	5.2µM*	-22%	5.8µM*	-9%	-4
O=C(Oc1ccc(Br)cc1C(=O)/C=C/c1ccccc1F)c1ccco1	21µM*	u	16µM*	u	-98*
N/C(Cc1ccc([N+](=O)[O-])cc1)=N\OC(=O)c1ccc(Br)cc1	u	5%	u	17%	u
CC(=O)Nc1ccc2nc(-c3cccn3C)[nH]c2c1	-20%	11%	-3%	18%	-13
COc1ccc(Cn2ccc3nc(C)c(C(=O)N4CCN(c5ccc(F)cc5)CC4)cc3c2=O)cc1	23µM*	x	15µM*	x	x
O=C(Nc1ccc(Cl)cc1)Nc1cccnc1	16µM*	-2%	u	1%	-22
SMILES	TDP1 cell CPT	HT1080 IDH1KD tx	DT40 TDP1 no CPT	HT1080NT lethal	IL-1B inflam inh
CN=C1S/C(=C\c2ccc(O)c(OC)c2)C(=O)N1C	-3%	-17%	-20%	-30%	-24
O=C(Nn1c(C2CCCCC2)nc2ccccc2c1=O)c1ccc([N+](=O)[O-])cc1Cl	2%	-6%	-2%	u	-4
Cc1cc(OC(=O)c2ccc(Cl)cc2Cl)nc(C)n1	-3%	2%	-6%	1%	10
CCOc1ccccc1NC(=O)Nc1cc(C(=O)NCc2ccc(C)cc2)ccc1N1CCCC1	8.2µM*	x	8.2µM*	x	x
CCOC(=O)/C(C#N)=C1\Nc2ccccc2N=C1N(CC(C)C)CC(C)C	u	u	18µM*	u	-59*
COC(=O)c1ccc(Sc2ccccc2NS(=O)(=O)c2ccc(OC)cc2)nc1	-9%	9%	-28%	-3%	53
COc1ccc(OCC(=O)N2CCN(c3nnc(-c4ccc(C)cc4)c4ccccc34)CC2)cc1	16µM*	u	16µM*	u	-84*
CN(CC(=O)Nc1cccc(F)c1)C(=O)c1cccnc1Sc1ccc(Cl)cc1	-10%	-23%	u	-7%	-14
COc1cccc(OC)c1OCCN1CCC(C(=O)NC(c2ccc3c(c2)OCO3)c2ccccn2)CC1 (configuration not stated)	-7%	-9%	-16%	-19%	-29
COc1ccc(NC(=O)c2cc3c(s2)CCC(C)C3)cc1S(=O)(=O)N1CCOCC1 (configuration not stated)	u	-26%	21µM*	-14%	0
Cc1cc(C)[n+]2[nH]c(N)c(N=Nc3ccccc3)c2n1	u	-14%	16µM*	-12%	-29
CC1CCc2sc(C(=O)Nc3ccc(C(N)=O)cc3)cc2C1 (configuration not stated)	5%	-2%	-5%	-2%	-70*
COc1ccc(OCC(=O)N2CCN(c3nnc(-c4ccccc4)c4ccccc34)CC2)cc1	16µM*	-4%	18µM*	-26%	-66*
O=c1c2ccccc2cnn1-c1nc2ccccc2[nH]1	4.1µM*	3.7µM*	3.7µM*	3.7µM*	27
CCc1ccc([C@@H]2CC(=O)[C@@H]3CN(S(=O)(=O)c4ccccc4)[C@H](c4ccc(OC)cc4)C[C@@H]3N2S(=O)(=O)c2ccc(C)cc2)cc1	-57%	15%	-23%	15%	20
O=C(CN1c2ccccc2Sc2ccccc21)NNC(=O)Nc1cccc(Cl)c1	23µM*	12µM*	10µM*	18µM*	-88*
CN(C)C1(CN=Cc2cc(Cl)cc([N+](=O)[O-])c2O)CCCCC1	-5%	-4%	-24%	-5%	-7
O=C(O)CCCCCn1c(SCC(=O)c2ccc(O)c(O)c2)nc2ccsc2c1=O	15%	0%	16%	6%	13
